High-throughput results deposited in PubChem BioAssay by The Scripps Research Institute Molecular Screening Center.
An excerpt weighted towards active compounds, which were near 1.1% of everything screened.
SRC1 inh: inhibits human SRC1 coactivator; Q15788; HEK293 GAL4-SRC1 luciferase reporter, luminescence; inhibition, % at 3.6 µM; actives 0.12% (n = 360,000);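 active = inhibition above the campaign mean plus 3 SD, with each screening campaign given its own cutoff, cut at about 60% in these data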;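 note: 0% = DMSO treated cells and 100% = gossypol at 36 µM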
NCOA3 inh: human NCOA3 inhibition; Q9Y6Q9; HEK293 GAL4-SRC3 luciferase reporter, luminescence; inhibition, % at 3.6 µM; actives 0.17% (n = 360,000);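 active = inhibition above a per-campaign cutoff, the mean of all compounds plus 3 SD, cut at about 60% in these data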;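 note: 0% = DMSO-treated cells and 100% = gossypol-treated cells at 36 µM; higher means less SRC3-driven luciferase light from the GAL4 reporter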
COUP-TFII inh: inhibitors of human COUP-TFII (NR2F2); P24468; HEK293T NGFI-A luciferase reporter, luminescence; inhibition, % at 8.6 µM; actives 0.7% (n = 370,000); AID 686940;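 active = inhibition above a per-plate cutoff, mean inhibition of test wells between control levels plus 3 SD, cut at about 38% in these data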;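 note: cells cotransfected with COUP-TFII expression vector driving the NGFI-A reporter; 0% = median of COUP-TF2 test wells and 100% = reporter-only cells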
GalR3 antagonist: human GalR3 antagonism; O60755; HEK293 GalR3-CNG cAMP membrane potential fluorescence; galR3 body fused to GalR1 C-terminus; inhibition, % at 3 µM; actives 0.44% (n = 360,000);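 active = inhibition above the screen-wide average plus 3 SD, cut at about 13% in these data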;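 note: forskolin and galanin both at EC90 stimulate the cells; cAMP rise reported by CNG channel membrane potential dye signal; 0% = forskolin plus galanin with DMSO and 100% = forskolin alone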
NCOA2 inhibitor: human SRC2 (NCOA2) inhibition | Q15596 | HEK293 GAL4-SRC2 luciferase reporter, luminescence | inhibition, % at 9 µM | actives 0.17% (n = 370,000) | AID 651957;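 active = inhibition above the mean inhibition of all tested compounds plus 3 SD, set per campaign, cut at about 52% in these data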;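 note: 0% = DMSO treated cells and 100% = cells given Gossypol at 36 µM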
LRH-1 inv ag: inverse agonists of human LRH-1 (NR5A2). O00482. HEK293T StAR-luciferase reporter, LRH-1 transfected, 24 h. inhibition, % at 3.6 µM. actives 0.13% (n = 360,000). AID 602396;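 active = inhibition above the mean inhibition of all tested compounds plus 3 SD, cut at about 73% in these data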;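 note: 0% = DMSO wells and 100% = reporter-only cells lacking LRH-1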
GalR3 conf: GalR3 (human) antagonism, confirmation; AID 652245; HEK293 GalR3 CNG cAMP biosensor, membrane potential fluorescence; galR3 fused to GalR1 carboxy tail; challenged with forskolin and galanin at EC90; inhibition, % at 3 µM; shares compounds with GalR3 antagonist; actives 59% (n = 1,600);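 active = inhibition above the primary screen's cutoff, the mean inhibition of all screened compounds plus 3 SD, cut at about 13% in these data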;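 note: 0% = forskolin plus galanin and 100% = forskolin alone with DMSO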
CNG parental: counter-screen for GalR3 antagonists: nonspecific agonists in parental HEK-CNG cells; actives 10% (n = 1,600); activation, % at 3 µM; HEK293-CNG parental cells, cAMP membrane potential fluorescence; normalised: DMSO wells 0%, forskolin wells 100%; AID 652268; shares compounds with GalR3 antagonist; in the data active = activation above about 1.3%
Gal4-VP16 ctr: counter-screen for COUP-TFII antagonists: inhibitors of VP16; shares compounds with COUP-TFII inh; HEK293 Gal4-VP16 luciferase reporter, luminescence; inhibition, % at 8.5 µM; actives 25% (n = 2,500); AID 687007; in the data active = inhibition above about 13%
COUP-TFII conf: COUP-TFII (NR2F2) inhibition, confirmation assay; shares compounds with COUP-TFII inh; HEK293 NGFI-A luciferase reporter, luminescence; actives 45% (n = 2,500); inhibition, % at 8.5 µM; AID 687008;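 active = mean inhibition over three repeats above a set limit taken from the earlier primary screen, cut at about 38% in these data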;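 note: 100% = cells given the luciferase reporter alone without the COUP-TF2 vector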
An asterisk follows results filed as active.

Results for CC1OC(OC2C=C3CCC4C(CCC5(C)C(c6ccc(=O)oc6)CCC45O)C3(C)CC2)C(O)C(OC2OC(CO)C(O)C(O)C2O)C1O (centres undefined) ?
SRC1 inh: 91*; NCOA3 inh: 88*; COUP-TFII inh: 78*; GalR3 antagonist: 14*; NCOA2 inhibitor: 70*; LRH-1 inv ag: 97*; GalR3 conf: 39*; CNG parental: 4.1*; Gal4-VP16 ctr: 54*; COUP-TFII conf: 80*

What do the screens show for `COC(=O)c1ccc(NC(=O)CSc2nc3ccc(N4C(=O)C5C6C=CC(C6)C5C4=O)cc3s2)cc1` (centres undefined)?
SRC1 inh: -15; NCOA3 inh: 34; COUP-TFII inh: 64*; GalR3 antagonist: -4; NCOA2 inhibitor: 50; LRH-1 inv ag: 39; Gal4-VP16 ctr: -25; COUP-TFII conf: 37

What do the screens show for `O=c1[nH]c(=O)n(-c2cccc3ccccc23)c(O)c1/C=N/N1CCCCCC1`?
SRC1 inh: 3; NCOA3 inh: -6; COUP-TFII inh: 15; GalR3 antagonist: 2; NCOA2 inhibitor: -5; LRH-1 inv ag: 0

What do the screens show for `COc1cc2c(cc1OC)CC[N+](C)=C2`?
SRC1 inh: 16; NCOA3 inh: 10; COUP-TFII inh: -14; GalR3 antagonist: -5; NCOA2 inhibitor: -5; LRH-1 inv ag: 7

Results for CCc1cc2c(N3CCN(C)CC3)ncnc2s1 ?
SRC1 inh: 5; NCOA3 inh: -2; COUP-TFII inh: 1; GalR3 antagonist: -5; NCOA2 inhibitor: 12; LRH-1 inv ag: -9

What do the screens show for `Cc1nn(Cc2ccccc2)c(Cl)c1C(=O)Nc1ccc(OC(F)(F)F)cc1`?
SRC1 inh: 3; NCOA3 inh: 8; COUP-TFII inh: 9; GalR3 antagonist: -2; NCOA2 inhibitor: -17; LRH-1 inv ag: 11

Results for COc1cccc(C(c2nnnn2C(C)(C)C)N2CCC3(CC2)C(=O)NCN3c2ccccc2)c1OC (centres undefined) ?
SRC1 inh: 15; NCOA3 inh: 23; COUP-TFII inh: -26; GalR3 antagonist: -2; NCOA2 inhibitor: -3; LRH-1 inv ag: 1

What do the screens show for `CCC(=NCCC(c1ccccc1)c1ccccc1)c1c(O)[nH]c(=O)[nH]c1=O`?
SRC1 inh: 6; NCOA3 inh: -25; COUP-TFII inh: -1; GalR3 antagonist: 26*; NCOA2 inhibitor: 2; LRH-1 inv ag: 0; GalR3 conf: 38*; CNG parental: 0

Results for Cc1cc(O)c2c(c1)C(=O)[C@@]13C(=C2O)C(=O)[C@H]2C(O)[C@@H]1[C@H]1C(O)[C@@H]3C(=O)C3=C(O)c4c(O)cc(C)cc4C(=O)[C@@]312 (some centres undefined) ?
COUP-TFII inh: 41*; NCOA2 inhibitor: -14; Gal4-VP16 ctr: 6; COUP-TFII conf: 28

How did CN1Cc2cnnn2-c2ccccc2C1C#N (centres undefined) do in these assays?
SRC1 inh: 4; NCOA3 inh: 0; COUP-TFII inh: 0; GalR3 antagonist: -3; NCOA2 inhibitor: 4; LRH-1 inv ag: 19

Results for CCOC(=O)[C@]12Cc3ccc(C)cc3[C@H]1N(C1CCCCC1)C(=O)c1ccccc12 ?
COUP-TFII inh: 50*; GalR3 antagonist: 6; NCOA2 inhibitor: -3; LRH-1 inv ag: 52; Gal4-VP16 ctr: 17*; COUP-TFII conf: 30

How did Cc1cc2c(C(C)C)c(O)c(O)c(C=O)c2c(O)c1-c1c(C)cc2c(C(C)C)c(O)c(O)c(C=O)c2c1O do in these assays?
SRC1 inh: -4; NCOA3 inh: 44; COUP-TFII inh: -12; NCOA2 inhibitor: 13; LRH-1 inv ag: 24

What do the screens show for `Cc1ccc(-c2cc(-c3ccc(C)cc3)[n+](C)o2)cc1`?
SRC1 inh: 49; NCOA3 inh: 54; COUP-TFII inh: 69*; GalR3 antagonist: -7; NCOA2 inhibitor: -6; LRH-1 inv ag: 66; Gal4-VP16 ctr: 6; COUP-TFII conf: 56*

Results for COc1ccc2[nH]c(C)c(CCNCc3cc(OC)c(OC)c(OC)c3)c2c1 ?
SRC1 inh: 4; NCOA3 inh: 8; COUP-TFII inh: 13; GalR3 antagonist: -5; NCOA2 inhibitor: 2; LRH-1 inv ag: 12

Results for CN1C2CCC1/C(=C/c1ccccn1)C(=O)/C2=C\c1ccccn1 ?
SRC1 inh: -51; NCOA3 inh: 50; COUP-TFII inh: 63*; GalR3 antagonist: 1; NCOA2 inhibitor: 65*; LRH-1 inv ag: 3; Gal4-VP16 ctr: 68*; COUP-TFII conf: 85*

Results for C=CC1C[N+]2(C)CCC1CC2C(O)c1ccnc2ccccc12 (centres undefined) ?
COUP-TFII inh: 29; GalR3 antagonist: -1; NCOA2 inhibitor: -32

What do the screens show for `Cc1nn(C)c(C)c1/C=C1/CC2C3CC=C4CC(O)CCC4(C)C3CCC2(C)C1=O` (centres undefined)?
SRC1 inh: -6; NCOA3 inh: -65; COUP-TFII inh: 15; GalR3 antagonist: 14*; NCOA2 inhibitor: -29; LRH-1 inv ag: -26; GalR3 conf: 30*; CNG parental: 0

How did CC(C)CC(NC(=O)CCCNC(=O)CCC(=O)OC1O[C@H]2OC3(C)CC[C@H]4[C@H](C)CCC(C1C)C24OO3)C(=O)O (some centres undefined) do in these assays?
SRC1 inh: 43; NCOA3 inh: 73*; COUP-TFII inh: 46*; GalR3 antagonist: -9; NCOA2 inhibitor: 23; LRH-1 inv ag: 84*; Gal4-VP16 ctr: -3; COUP-TFII conf: 45*

What do the screens show for `O=C(NCCO)c1nsnc1NCCCl`?
SRC1 inh: 6; NCOA3 inh: 3; COUP-TFII inh: -3; NCOA2 inhibitor: 2; LRH-1 inv ag: 6; GalR3 conf: 28*; CNG parental: 0

Results for CCc1ccc(CN2CCN(Cc3ccc(SC)cc3)CC2)cc1 ?
SRC1 inh: 8; NCOA3 inh: 19; COUP-TFII inh: 28; GalR3 antagonist: 50*; NCOA2 inhibitor: 32; LRH-1 inv ag: 9; GalR3 conf: 60*; CNG parental: 1.4*
